Our source for the Potency values is PubChem BioAssay (Tox21).

Records with an inconclusive call do not appear. Activity calls are given as the source filed them. Unless noted, calls follow the shape of the full dose curve.

Assay [1] is described as follows: Nuclear factor erythroid 2-related factor 2/antioxidant responsive element (Nrf2/ARE) small molecule agonists: qHTS cell viability counter screen in human keratinocytes (AID 1919968; active = well fitted curve in the direction sought with a large enough effect in the repeat runs; an effect the other way counts as inactive or inconclusive; also: nearly all actives have a fitted effect of over 55% in size). The method in brief: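 Viability counter-screen: KeratinoSens reporter cells, DMSO-delivered compounds, 23 h at 37 C, CellTiter-Fluor fluorescence.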
Assay [2] in a line: Nuclear factor erythroid 2-related factor 2/antioxidant responsive element (Nrf2/ARE) small molecule agonists: luciferase reporter gene qHTS assay in human keratinocytes (AID 1919969). Also: nearly all actives have a fitted effect of over 35% in size. Also: potency is read from the fitted curve at half-maximal effect. In general terms: In a reporter assay the amount or activity of a reporter protein is the signal.
Assay [3] deals with Gonadotropin-releasing hormone receptor (Homo sapiens) (UniProt P30968). The experiment in a line: Human gonadotropin-releasing hormone receptor (GnRHR) small molecule agonists, calcium flux assay in GnRHR-HEK293 cells (AID 1920063). Also: nearly all actives have a fitted effect of over 35% in size. Put shortly: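 Tox21-format agonist screen using human GnRHR-expressing HEK293 cells and a fluorescent calcium dye; kinetic 3-min fluorescence reading after compound addition, 15-point concentration series run in triplicate.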
Gonadotropin-releasing hormone receptor (Homo sapiens), sequence (P30968 whole entry, looked up): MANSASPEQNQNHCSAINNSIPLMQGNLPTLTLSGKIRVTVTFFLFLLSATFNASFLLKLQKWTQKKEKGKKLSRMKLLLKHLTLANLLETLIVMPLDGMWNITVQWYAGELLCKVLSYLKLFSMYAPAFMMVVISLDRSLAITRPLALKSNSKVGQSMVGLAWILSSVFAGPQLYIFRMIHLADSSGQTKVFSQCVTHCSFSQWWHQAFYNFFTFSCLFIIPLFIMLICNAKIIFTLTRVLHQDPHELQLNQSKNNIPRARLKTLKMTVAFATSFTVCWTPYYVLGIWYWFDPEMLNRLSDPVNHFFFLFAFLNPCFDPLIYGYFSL
(Calcium assays in cells follow changes in intracellular calcium, usually with a dye or a luminescent sensor.)

The target in assay [4] is KiSS-1 receptor (Homo sapiens) (UniProt Q969F8). The experiment in a line: Human kisspeptin (KISS1R) small molecule agonists, calcium flux assay in KISS1R-HEK293 cells (AID 1920064; active = well fitted curve in the direction sought with a large enough effect in the repeat runs; an effect the other way counts as inactive or inconclusive). The method in brief:
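Intracellular calcium mobilization in KISS1R-HEK293 cells was recorded by fluorescence (Ex/Em 480/540) for 3 min following compound addition to cells pre-loaded 1 h with calcium dye.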

Assay [5] in a line: G protein-coupled receptor (GPCR) small molecule agonists, calcium flux assay: HEK293 wild type cell line counter screen (AID 1920065). The method in brief:
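In this agonist-mode screen, ATP is the positive control and DMSO the vehicle. Cells grow 18 h before a 1 h dye incubation at 37 C; signal is taken at Ex/Em 480/540 over 3 min.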

The nature of assay [6]: p53 small molecule agonists, cell-based qHTS assay with human liver microsomes: qHTS cell viability counter screen (AID 1963579). Also: nearly all actives have a fitted effect of over 45% in size. Put shortly: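 p53RE-bla cells, 4,000/well, dosed 5 hours after plating, with human liver microsomes (0.5 mg/mL final) plus NADPH (0.5 mg/mL final), 16 hours at 37 C. Viability read as CellTiter-Glo luminescence after 30 min at room temperature.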
For orientation: Quantitative high-throughput screening tests each substance at several concentrations.

Assay [7] in a line: p53 small molecule agonists, cell-based qHTS assay with rat liver microsomes: qHTS cell viability counter screen (AID 1963580). Also: nearly all actives have a fitted effect of over 45% in size. The method in brief: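 HCT-116 p53RE-bla, 4,000 cells/well, 5 h pre-incubation; cpd + rat liver microsomes 0.5 mg/mL + NADPH 0.5 mg/mL (final); 16 h, 37 C; CellTiter-Glo, 30 min RT; luminescence.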
The nature of assay [8]: p53 small molecule agonists, cell-based qHTS assay: qHTS cell viability counter screen (AID 1963581). Also: nearly all actives have a fitted effect of over 45% in size. Put shortly: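 Compounds are pinned onto HCT-116 p53RE-bla cells and left 16 h at 37 C. Following the reporter FRET read, ATP is quantified by CellTiter-Glo luminescence after 30 min at room temperature.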
Assay [9] addresses 5-hydroxytryptamine receptor 2A (Homo sapiens) (UniProt P28223). The experiment in a line: 5-hydroxytryptamine receptor 2A (HTR2A) small molecule antagonists, cell-based qHTS assay (AID 1963586). Also: nearly all actives have a fitted effect of over 45% in size. The method in brief:
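Antagonist-mode intracellular calcium assay: DOI (4 nM) added after 5 min compound pre-incubation at room temperature to dye-loaded HTR2A-CHO cells. Fluorescence followed for 3 min, sampled every second.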

Assay [10] shares this target. The experiment in a line: 5-hydroxytryptamine receptor 2A (HTR2A) small molecule agonists, cell-based qHTS assay (AID 1963587). Also: nearly all actives have a fitted effect of over 30% in size. The method in brief: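 Kinetic calcium-flux fluorescence (2 min, 1 sec intervals) after compound addition in agonist mode. HTR2A-CHO cells were cultured 18 h, then dye-loaded 1 h at 37 C.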
The target in assay [11] is Muscarinic acetylcholine receptor M1 (Homo sapiens) (UniProt P11229). Kind of assay: Cholinergic receptor muscarinic 1 (CHRM1) small molecule antagonists, cell-based qHTS assay (AID 1963588). Also: nearly all actives have a fitted effect of over 40% in size. Also: potency is read from the fitted curve at half-maximal effect. Put shortly: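 CHRM1-CHO calcium-flux assay, antagonist mode. Cells were seeded 18 h, dye-loaded 1 h at 37 C and given compound for 5 min at RT, then acetylcholine was added at 50nM. FDSS fluorescence was read 3 min; 15 concentrations, three runs.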
Muscarinic acetylcholine receptor M1 (Homo sapiens), sequence (P11229 whole entry, looked up): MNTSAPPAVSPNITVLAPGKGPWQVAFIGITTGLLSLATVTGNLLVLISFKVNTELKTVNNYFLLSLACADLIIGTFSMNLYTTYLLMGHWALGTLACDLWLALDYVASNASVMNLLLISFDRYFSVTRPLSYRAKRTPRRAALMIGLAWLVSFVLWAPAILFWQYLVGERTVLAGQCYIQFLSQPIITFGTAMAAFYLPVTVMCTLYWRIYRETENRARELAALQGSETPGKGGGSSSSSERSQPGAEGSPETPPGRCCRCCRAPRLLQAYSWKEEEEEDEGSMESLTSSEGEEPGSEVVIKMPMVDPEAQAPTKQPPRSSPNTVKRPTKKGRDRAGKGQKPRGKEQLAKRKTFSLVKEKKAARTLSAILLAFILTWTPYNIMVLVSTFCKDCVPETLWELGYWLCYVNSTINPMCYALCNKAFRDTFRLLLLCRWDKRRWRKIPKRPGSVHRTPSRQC

The target is the same in assay [12]. Kind of assay: Cholinergic receptor muscarinic 1 (CHRM1) small molecule agonists, cell-based qHTS assay (AID 1963589). Also: nearly all actives have a fitted effect of over 35% in size. Put shortly: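 Stable CHRM1-CHO cells (human receptor) were incubated 18 h, dye-loaded for 1 h at 37 C and exposed to test compounds for agonist activity, with calcium-dependent fluorescence followed kinetically.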
Assay [13] is described as follows: cAMP Responsive Elements (CRE) small molecule agonists, cell-based qHTS assay (AID 1963590). Put shortly:
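FRET-based beta-lactamase readout (LiveBLAzer B/G, 2 h RT) quantified CRE activation in HEK 293T CRE-bla cells after 3 h treatment with DMSO-dissolved compounds.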

Assay [14] can be described thus: cAMP Responsive Elements (CRE) small molecule antagonists, cell-based qHTS assay (AID 1963591; active = well fitted inhibition curve with a large enough effect in the signal ratio in the repeat runs, not every such curve was filed as active; the % refers to the signal ratio). Put shortly:
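qHTS in CRE-bla HEK 293T cells: compound in DMSO, then 0.25 uM NKH477 (final), 3 h at 37 °C/5% CO2; beta-lactamase FRET read-out after 2 h substrate incubation.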

The target of assay [15] is Beta-2 adrenergic receptor (Homo sapiens) (UniProt P07550). The experiment in a line: Adrenergic beta2 receptor (ADRB2) small molecule agonists, cell-based qHTS assay (AID 1963593).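 Also: CHO cells stably overexpressing human ADRB2.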 Put shortly: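 CHO cells stably over-expressing ADRB2 were plated overnight at 37C, then dosed with compounds plus a stimulation mix containing 100uM IBMX and 25uM Ro-20-1724 for 0.5hr at room temperature. cAMP was measured by HTRF competition, 1hr.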
Beta-2 adrenergic receptor (Homo sapiens), sequence (P07550 whole entry, looked up): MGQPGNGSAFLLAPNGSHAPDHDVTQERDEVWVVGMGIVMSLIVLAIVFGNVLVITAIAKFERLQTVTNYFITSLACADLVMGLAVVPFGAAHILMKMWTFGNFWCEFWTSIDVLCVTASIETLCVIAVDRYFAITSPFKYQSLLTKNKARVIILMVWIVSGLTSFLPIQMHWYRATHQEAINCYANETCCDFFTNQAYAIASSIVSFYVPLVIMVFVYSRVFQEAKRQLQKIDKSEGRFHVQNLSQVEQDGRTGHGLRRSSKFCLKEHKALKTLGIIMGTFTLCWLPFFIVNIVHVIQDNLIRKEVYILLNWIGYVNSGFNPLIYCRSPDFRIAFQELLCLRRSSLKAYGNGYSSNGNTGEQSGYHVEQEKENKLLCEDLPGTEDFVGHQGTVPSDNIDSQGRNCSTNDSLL

Assay [16] concerns the target D(2) dopamine receptor (Homo sapiens) (UniProt P14416). The experiment in a line: Dopamine D2 receptor (DRD2) small molecule agonists, cell-based qHTS assay (AID 1963594). Also: nearly all actives have a fitted effect of over 35% in size. The method in brief:
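cAMP accumulation in DRD2-HEK293 cells measured by HTRF after 1 h detection; compounds added 10 min before NKH477 (200nM […]) forskolin-analogue stimulation, 30 min at room temperature, with Ro20-1724 present at 0.1 mM final.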

For assay [17] the target is unchanged. Kind of assay: Dopamine D2 receptor (DRD2) small molecule antagonists, cell-based qHTS assay (AID 1963595; active = well fitted inhibition curve with a large enough effect in the signal ratio in the repeat runs, with a control signal flat; the % refers to the signal ratio). Put shortly:
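Antagonist mode in DRD2-HEK293 cells: after compound addition with 0.1 mM Ro20-1724, cells received quinpirole (12 nM) and NKH477 (200 nM) for 30 min at room temperature; HTRF cAMP read after 1 h detection.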

The target of assay [18] is Beta-2 adrenergic receptor (Homo sapiens) (UniProt P07550). The experiment in a line: Adrenergic beta2 receptor (ADRB2) small molecule antagonists, cell-based qHTS assay (AID 1963592). Also: series mostly up to about 92 µM; nearly all actives have a fitted effect of over 50% in size. The method in brief:
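Cells (CHO, stable ADRB2 overexpression) incubated 18-20hr at 37C; compounds added from DMSO; agonist mix (1nM isoproterenol, 100uM IBMX, 25uM Ro-20-1724) added; 0.5hr RT; d2-cAMP and anti-cAMP-cryptate added; 1hr RT; 665/615 nm read.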

KiSS-1 receptor (Homo sapiens), sequence (Q969F8 whole entry, looked up): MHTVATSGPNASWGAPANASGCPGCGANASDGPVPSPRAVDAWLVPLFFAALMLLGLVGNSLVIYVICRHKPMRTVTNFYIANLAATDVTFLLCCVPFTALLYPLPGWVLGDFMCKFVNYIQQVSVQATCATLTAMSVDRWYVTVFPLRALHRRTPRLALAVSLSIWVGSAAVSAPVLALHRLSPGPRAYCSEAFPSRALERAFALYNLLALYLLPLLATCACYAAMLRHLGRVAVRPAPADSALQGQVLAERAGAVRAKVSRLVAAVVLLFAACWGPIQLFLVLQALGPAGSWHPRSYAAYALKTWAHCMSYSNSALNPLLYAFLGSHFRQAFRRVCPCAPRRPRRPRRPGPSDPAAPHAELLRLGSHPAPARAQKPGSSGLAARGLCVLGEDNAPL
D(2) dopamine receptor (Homo sapiens), sequence (P14416 whole entry, looked up): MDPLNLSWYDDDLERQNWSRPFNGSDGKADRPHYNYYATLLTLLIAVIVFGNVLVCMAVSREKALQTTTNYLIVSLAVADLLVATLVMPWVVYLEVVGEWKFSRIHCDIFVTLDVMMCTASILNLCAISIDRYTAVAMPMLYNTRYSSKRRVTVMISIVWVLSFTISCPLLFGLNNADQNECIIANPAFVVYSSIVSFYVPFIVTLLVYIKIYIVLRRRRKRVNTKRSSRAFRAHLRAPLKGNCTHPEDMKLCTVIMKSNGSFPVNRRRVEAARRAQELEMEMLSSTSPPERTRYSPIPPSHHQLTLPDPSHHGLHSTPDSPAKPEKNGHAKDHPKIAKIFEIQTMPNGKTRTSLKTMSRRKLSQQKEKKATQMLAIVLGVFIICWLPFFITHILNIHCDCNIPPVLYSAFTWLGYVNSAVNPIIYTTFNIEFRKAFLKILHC
5-hydroxytryptamine receptor 2A (Homo sapiens), sequence (P28223 whole entry, looked up): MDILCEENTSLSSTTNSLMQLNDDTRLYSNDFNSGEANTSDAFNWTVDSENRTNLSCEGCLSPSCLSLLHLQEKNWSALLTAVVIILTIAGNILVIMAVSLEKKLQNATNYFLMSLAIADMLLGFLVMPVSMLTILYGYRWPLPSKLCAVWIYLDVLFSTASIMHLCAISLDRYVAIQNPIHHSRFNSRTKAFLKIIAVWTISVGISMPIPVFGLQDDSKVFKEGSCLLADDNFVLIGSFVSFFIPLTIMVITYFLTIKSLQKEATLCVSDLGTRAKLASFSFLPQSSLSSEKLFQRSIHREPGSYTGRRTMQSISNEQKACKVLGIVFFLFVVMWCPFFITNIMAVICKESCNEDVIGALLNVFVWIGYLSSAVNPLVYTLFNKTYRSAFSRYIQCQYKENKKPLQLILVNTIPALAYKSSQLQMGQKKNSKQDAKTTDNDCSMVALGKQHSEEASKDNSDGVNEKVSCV

As to `CCOP(=S)(OCC)SCSCC`, the Potency entry in [1], in assay [2], in assay [3], in assay [4], in assay [5] and in [6] was “inactive” each time. Besides, the Potency result in assay [7], in [8], in assay [9], in assay [10], in assay [11] and in [12] was “inactive” each time. In addition, the Potency entry in [13], in assay [14], in assay [15], in assay [16] and in [17] was “inactive” in each case.
Turning to `Cc1ccccc1CO[C@@H]1C[C@@]2(C(C)C)CC[C@]1(C)O2`, the Potency entry in [1], in assay [2], in assay [3], in [4], in assay [5] and in [6] was “inactive” each time. Further, the Potency entry in assay [7], in assay [8], in assay [9], in [10], in assay [11] and in [12] was “inactive” each time. Besides, the Potency entry in assay [18], in [15], in [16] and in [17] was “inactive” each time.
In the case of `CC[C@H](O)C(C[C@H](C)N(C)C)(c1ccccc1)c1ccccc1`, the Potency entry in assay [1], in [2], in assay [3], in assay [4], in assay [5] and in assay [6] was “inactive” each time. Moreover, the Potency result in [7], in assay [8], in assay [9], in assay [10], in [13] and in assay [14] was “inactive” throughout. The Potency entry in [15], in assay [16] and in assay [17] was “inactive” each time. The Potency in assay [11] was 34.1 µM (active).
For `CC(C)CC#N`, the Potency entry in [1], in [2], in assay [3], in [4], in assay [5] and in [6] was “inactive” each time. For the same compound, the Potency entry in assay [7], in [8], in assay [9], in [10], in [11] and in [12] was “inactive” each time. Also, the Potency result in assay [13], in assay [18] and in assay [16] was “inactive” each time.
Take `CCOP(=S)(OCC)SCSc1ccc(Cl)cc1`: the Potency entry in [1], in [2], in assay [3], in [4], in [5] and in assay [6] was “inactive” each time. The Potency entry in assay [7], in assay [8], in assay [9], in assay [10], in assay [11] and in [12] was “inactive” throughout. Also, the Potency entry in [13], in assay [18], in assay [15], in assay [16] and in assay [17] was “inactive” throughout.
As for `CCOP(=O)(Sc1ccccc1)Sc1ccccc1`, the Potency result in assay [1], in assay [3], in assay [4], in [5], in assay [6] and in assay [7] was “inactive” each time. In addition, the Potency result in assay [8], in [9], in [10], in assay [11], in assay [12] and in assay [13] was “inactive” in each case. Besides, the Potency result in [18], in assay [15], in assay [16] and in assay [17] was “inactive” each time. Moreover, in assay [2], the Potency is 61.1 µM (active).
Turning to `O=C(CBr)c1ccccc1`, the Potency entry in assay [1], in assay [3], in [4], in assay [5], in [6] and in [7] was “inactive” in each case. Moreover, the Potency result in assay [8], in [9], in assay [10], in [11], in assay [12] and in [13] was “inactive” throughout. Moreover, the Potency entry in assay [18], in [16] and in assay [17] was “inactive” in each case. The Potency in assay [2] is 69 µM (active).
`C=CCOC(=O)c1ccccc1N`: the Potency result in assay [1], in [3], in [4], in assay [5], in assay [6] and in [7] was “inactive” each time. The Potency entry in assay [8], in assay [9], in assay [10], in assay [11], in assay [12] and in [13] was “inactive” each time. For the same compound, the Potency entry in [18], in assay [16] and in assay [17] was “inactive” in each case. The Potency in assay [2] was 6.15 µM (active).
With `O=C(Nc1ccc(F)cc1F)c1cccnc1Oc1cccc(C(F)(F)F)c1`, the Potency result in [1], in assay [2], in assay [3], in assay [4], in [5] and in assay [6] was “inactive” in each case. Also, the Potency result in assay [7], in assay [8], in assay [9], in assay [10], in assay [11] and in [12] was “inactive” in each case. In addition, the Potency result in [18], in assay [16] and in assay [17] was “inactive” throughout.
